Experimental data published in PubChem BioAssay (NCATS).
Several values for one entry are separate records, joined by “and”; a condition that tells them apart may be missing. Equal values may be shown once. Records with an inconclusive call do not appear. Activity calls are given as the source filed them. Unless noted, calls follow the shape of the dose curve; as a rule, active = well fitted curve in the direction sought with a large enough effect; inconclusive = small, poorly fitted or top-dose-only effect, or another doubt; inactive = no such curve, though single readings can be large; an effect the other way counts as inactive or inconclusive.

Columns and labels:
[1] = Cytotoxicity counterscreen for NFkB agonists and antagonists (AID 624476);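 also: cells exposed to compound for 48 hours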; also: potency is read from the fitted curve at half-maximal effect
[2] = qHTS Assay for Identification of Small Molecule Agonists for NFkB Signaling Pathway. (AID 624478);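 also: compounds tested together with TNF alpha at its EC50 of 10 pM; 0% is about no effect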
How it was run: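 Read-out: 460/530 nm emission at 405 nm excitation after 2 h LiveBLAzer loading; ME-180 NFkB-bla reporter cells exposed 5 h at 37 C to compounds with 10 pM TNF alpha final.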

[3] = qHTS Assay for Identification of Small Molecule Antagonists for NFkB Signaling Pathway. (AID 624479; calls by dose curve;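 also: pathway stimulated with TNF alpha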; also: potency is read from the fitted curve at half-maximal effect)
[4] = Cell Proliferation Assay against the TMD8 Cell Line (AID 651645); details: TMD8 DLBCL cell line proliferation/viability; at 46.1 µM (top of the series) unless noted;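 also: cells exposed to compound for 48 h before reading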
How it was run: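 TMD8 cells, 500/well in RPMI with 5% FBS, dosed immediately and grown 48 h at 37 C, 5% CO2. CellTiter-Glo luminescence normalised to DMSO 100% and 9.2 uM bortezomib (final) 0%.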

[5] = Cell Proliferation Assay against the HBL1 Cell Line (AID 651646); details: HBL1 DLBCL cells; at 46.1 µM (top of the series) unless noted;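 also: cells exposed to compound for 48 h before reading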
How it was run: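 CellTiter-Glo luminescence after 48 h compound exposure at 37C gives percent activity, with DMSO as 100% and 9.2 uM bortezomib final as 0%. Cells: 500 log-phase HBL1 per well, RPMI plus 5% FBS.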

[6] = Cell Proliferation Assay against the TMD8 Cell Line (Caspase readout at 8 hrs) (AID 651713); also: potency is read from the fitted curve at half-maximal effect
How it was run: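 Apoptosis readout: caspase 3/7 luminescence (Caspase-Glo), 15 min RT. Cells: TMD8, 500/well, RPMI + 5% FBS, no phenol red. Exposure 8 h, 37C. % activity vs DMSO = 0, bortezomib 9.2 uM final = 100.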

[7] = Cell Proliferation Assay against the TMD8 Cell Line (Caspase readout at 16 hrs) (AID 651712); also: potency is read from the fitted curve at half-maximal effect
How it was run: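 Caspase-Glo luminescence measured apoptosis after a 16 h, 37 C compound exposure of TMD8 cells (500 cells/well, 5% FBS RPMI). DMSO set 0% and bortezomib at 9.2 uM final set 100% activity.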

[8] = qHTS assay for small molecule agonists of the antioxidant response element (ARE) signaling pathway (AID 651741; active = well fitted activation curve with a large enough effect in the signal ratio; the % refers to the signal ratio; also: potency is read from the fitted curve at half-maximal effect)
How it was run: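 Agonist activity is measured as ARE-driven beta-lactamase expression in a stable HepG2 reporter line, using 16 h compound treatment at 37 C and a FRET substrate fluorescence readout after 2 h.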

[9] = qHTS assay for small molecule activators of the p53 signaling pathway (AID 651743; active = well fitted activation curve with a large enough effect in the signal ratio, not every such curve was filed as active; the % refers to the signal ratio; also: % of control where 0% means no effect); details: HCT-116 p53RE-bla, beta-lactamase FRET ratio, 16 h; stronger effect = higher value
How it was run: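 A beta-lactamase reporter under p53 response element control, stably carried by HCT-116 cells, reported pathway activation. Test compounds were applied for 16 hours at 37 C, and fluorescence was measured 2 hours after adding the B/G FRET substrate.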

[10] = qHTS assay for small molecule activators of the nuclear factor-kappa B (NF-kB) signaling pathway (AID 651749; active = well fitted activation curve with a large enough effect in the signal ratio; the % refers to the signal ratio; also: % of control where 0% means no effect); details: NF-kB-bla ME-180 cells, beta-lactamase FRET ratio, 16 h; stronger effect = higher value
How it was run: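 FRET-based beta-lactamase detection in ME-180 cells reports NF-kB response-element-driven transcription following overnight (16 hr) compound treatment.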

[11] = qHTS assay for small molecule disruptors of the mitochondrial membrane potential - 1 hr assay (AID 651754; calls by dose curve; also: potency is read from the fitted curve at half-maximal effect; nearly all actives have a fitted effect of over 35% in size)
How it was run: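 Read-out: dye fluorescence at 490 nm ex/535 nm em (monomers) and 540 nm ex/590 nm em (aggregates) in HepG2 cells. Compound exposure 1 hr at 37C, followed by 30 min dye loading.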

## O=c1cc(N2CCOCC2)oc2c(-c3cccc4c3sc3ccccc34)cccc12
[1]
  Potency: 18.7 µM (active)
[2]
  outcome: inactive
[3]
  Potency: 13.3 µM (active)
[4]
  viability (% of control): 2.51%
[5]
  viability, percent of control: 2.43%
[6]
  Potency: 20.9 µM (active)

## CC(C)(C)c1cc(C(=O)O)c(NC(=O)Nc2ccc3[nH]ncc3c2)s1
[1]
  Potency: inactive
[2]
  outcome: inactive
[3]
  Potency: inactive
[4]
  viability (% of control): 99.7%
[5]
  viability, percent of control: 100%
[7]
  Potency: inactive
[6]
  Potency: inactive

## COc1cccc2c1CCCC2CCCN1CCN(C2CCCCC2)CC1 (stereo not given)
[1]
  Potency: inactive
[2]
  outcome: inactive
[3]
  Potency: inactive
[4]
  viability (% of control): 1.09%
[5]
  viability, percent of control: 28.8%
[7]
  Potency: 23.5 µM (active)
[6]
  Potency: 29.6 µM (active)

## COc1ccc(C2CC(c3ccccc3)=NN2c2ccc(S(N)(=O)=O)cc2)cc1 (stereo not given)
[2]
  outcome: inactive
[3]
  Potency: inactive
[4]
  viability (% of control): 13.6%
[5]
  viability, percent of control: 5.45%

## CO[C@H]1C[C@@H]2CC[C@@H](C)[C@@](O)(O2)C(=O)C(=O)N2CCCC[C@@H]2C(=O)O[C@H]([C@H](C)C[C@@H]2CC[C@H](OCCO)[C@H](OC)C2)CC(=O)[C@H](C)C=C(C)[C@@H](O)[C@@H](OC)C(=O)[C@H](C)C[C@H](C)C=CC=CC=C1C
[2]
  outcome: inactive
[4]
  viability (% of control): -0.307%
[5]
  viability, percent of control: 9.54%
[7]
  Potency: inactive

## COc1cc(N2CCC(N3CCN(C)CC3)CC2)ccc1Nc1ncc(Cl)c(Nc2ccccc2S(=O)(=O)C(C)C)n1
[1]
  Potency: 2.09 µM (active)
[2]
  outcome: inactive
[3]
  Potency: 11.9 µM (active)
[4]
  viability (% of control): 3.22%
[5]
  viability, percent of control: 3.91%
[6]
  Potency: 23.5 µM (active)

## CC(C)(C)COc1ccc(-n2cc(C(=O)O)cn2)cc1C#N
[1]
  Potency: inactive
[2]
  outcome: inactive
[3]
  Potency: inactive
[4]
  viability (% of control): 88.1%
[5]
  viability, percent of control: 90.4%
[7]
  Potency: inactive
[6]
  Potency: inactive

## CC(C)(C)C(=O)Oc1ccc2c(c1)nc(NC(=O)c1cccc([N+](=O)[O-])c1)n2CCCO
[1]
  Potency: inactive
[2]
  outcome: inactive
[3]
  Potency: 4.73 µM (active)
[4]
  viability (% of control): 0.179%
[5]
  viability, percent of control: 16.8%
[7]
  Potency: inactive
[6]
  Potency: inactive

## c1ccc2c(-c3cnn4cc(-c5ccc(N6CCNCC6)cc5)cnc34)ccnc2c1
[3]
  Potency: 18.8 µM (active)
[4]
  viability (% of control): 0.905%
[5]
  viability, percent of control: 3.84%

## CCOc1ccc(Nc2nc(-c3c(C)nc4ccccn34)cs2)cc1
[2]
  outcome: inactive
[4]
  viability (% of control): 5.58%
[5]
  viability, percent of control: 14.7%
[7]
  Potency: 0.105 µM (active)

## O=c1c(O)c(-c2ccc(O)cc2)oc2cc(O)cc(O)c12
[8]
  Potency: 21.7 µM (active)
[9]
  activation: 2.31% (inactive) and 6.56% (inactive)
[10]
  activation: -2.22% (inactive) and -4.27% (inactive)
[11]
  Potency: 5.31 µM (active)

## COc1cc2ncnc(-n3nc(-c4ccccn4)nc3N)c2cc1OC
[2]
  outcome: inactive
[3]
  Potency: 1.88 µM (active)
[4]
  viability (% of control): 1.94%
[5]
  viability, percent of control: 17.1%
[7]
  Potency: 16.6 µM (active)
[6]
  Potency: 20.9 µM (active)
